According to PubChem BioAssay (NCATS):
Results filed as inconclusive are left out. Calls of active or inactive are those of the source. The call rests on the fitted dose curve; in most records, active means well fitted inhibition curve with a large enough effect; inconclusive means small, poorly fitted or top-dose-only effect; inactive means flat fitted curve, though single readings scatter.

Experiments:
Assay in all cases: qHTS profiling for inhibitors of Plasmodium falciparum proliferation (AID 504749); further: nearly all actives have a fitted effect of over 60% in size
Settings in all cases: P. falciparum in erythrocytes, SYBR Green DNA, 72 h; series mostly up to 28.7 µM
[1] = tested on: AA1029
How it was run: (§1)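 SYBR Green fluorescence (ex 485 nm, em 535 nm) reports parasite DNA after 72 h compound exposure of infected red cells at 0.3% parasitemia, 2.5% hematocrit; signal normalized to 0.29 uM artemisinin and vehicle wells.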

[2] = tested on: ATS95
How it was run: as §1

[3] = tested on: C2A
How it was run: as §1

[4] = tested on: CP211
How it was run: as §1

[5] = tested on: CP217
How it was run: as §1

[6] = tested on: CP250
How it was run: as §1

[7] = tested on: CP252
How it was run: as §1

[8] = tested on: CP256
How it was run: as §1

[9] = tested on: CP269
How it was run: as §1

[10] = tested on: CP325
How it was run: as §1

[11] = tested on: CP329
How it was run: as §1

[12] = tested on: DIV17
How it was run: as §1

[13] = tested on: ECU
How it was run: as §1

[14] = tested on: FAB9
How it was run: as §1

[15] = tested on: N140
How it was run: as §1

[16] = tested on: P93_24
How it was run: as §1

[17] = tested on: PAD
How it was run: as §1

[18] = tested on: PC15
How it was run: as §1

[19] = tested on: PC26
How it was run: as §1

[20] = tested on: SC27B
How it was run: as §1

Measured: Potency

COc1cccc2c1C(=O)c1c(O)c3c(c(O)c1C2=O)C[C@](O)(C(=O)CO)C[C@@H]3O[C@H]1C[C@H](N)[C@@H](O)[C@H](C)O1
inactive: all assays above

CC1(C)[C@@H]2CC[C@]1(C)[C@@H](OC(=O)CSC#N)C2
inactive: all assays above
